The values below come from PubChem BioAssay (Tox21).

The structures appear in SMILES notation. Unmarked numbers belong to inactive results. Results filed as inconclusive are left out. The source made the active and inactive calls. Unless noted, calls come from the whole dose curve; as a rule, active = well fitted curve in the direction sought with a large enough effect in the repeat runs; inconclusive = weak or mixed curves; inactive = no such curve, though single readings can be large; an effect the other way counts as inactive or inconclusive.

Assay [1] deals with Estrogen receptor beta (Homo sapiens) (UniProt Q92731). Put plainly: qHTS assay to identify small molecule agonists of the estrogen receptor beta (ER-beta) signaling pathway (AID 1259377; active = well fitted activation curve with a large enough effect in the signal ratio in the repeat runs, not every such curve was filed as active; the % refers to the signal ratio). The procedure, abridged:
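qHTS in ER-beta-UAS-bla HEK293T cells: 6 hr settling, then 16 hr compound at 37C, then LiveBLAzer substrate 2 h at RT before fluorescence reading.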
For orientation: qHTS replaces the single test concentration by a dilution series.

The target is the same in assay [2]. Description: qHTS assay to identify small molecule antagonists of the estrogen receptor beta (ER-beta) signaling pathway (AID 1259378; active = well fitted inhibition curve with a large enough effect in the signal ratio in the repeat runs, not every such curve was filed as active; the % refers to the signal ratio). The essentials:
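ER-beta-UAS-bla HEK293T (GripTite) cells in 2% charcoal-stripped FBS medium were preincubated 6 hr at 37C, dosed with compound, then stimulated with 1 nM E2 (final) for 16 hr; beta-lactamase reporter read by B/G FRET fluorescence after 2 hr substrate loading.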

Assay [3] in a line: qHTS assay to identify small molecule agonists of the estrogen receptor beta (ER-beta) signaling pathway - cell viability counter screen (AID 1259380). Note: nearly all actives have a fitted effect of over 30% in size. Note: potency is the fitted concentration of half-maximal effect. The essentials:
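Measured: luminescence from CellTiter-Glo after 30 min at room temperature, added to wells already read for the LiveBLAzer FRET reporter (2 hr substrate); ER-beta-UAS-bla HEK293T cells had 16 hr compound treatment at 37C, 5% CO2.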

For assay [4], the target named is Androgen receptor (Homo sapiens) (UniProt P10275). Put plainly: qHTS assay to identify small molecule agonists of the androgen receptor (AR) signaling pathway in the presence of an antagonist (AID 1259381; calls by dose curve; note: nearly all actives have a fitted effect of over 15% in size). The essentials: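 Luminescent ONE-Glo read, 30min at room temperature, follows 16hr compound exposure (15 concentrations) of MDA-kb2 cells at 37C, 0% CO2, with nilutamide added at 3.0uM final.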

Assay [5] in a line: qHTS assay to identify small molecule antagonists of the estrogen receptor beta (ER-beta) signaling pathway - cell viability counter screen (AID 1259382). Note: series mostly up to about 92 µM; nearly all actives have a fitted effect of over 55% in size. The procedure, abridged:
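Readout: luminescence, CellTiter-Glo, same wells as bla assay. System: ER-beta-UAS-bla GripTite HEK293T, 2% charcoal-stripped FBS. Exposure: compounds plus 1nM 17-beta-estradiol, 16 hr, 37C.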

Assay [6] deals with Estrogen receptor (Homo sapiens) (UniProt P03372). Description: qHTS assay to identify small molecule agonists of the estrogen receptor alpha (ER-alpha) signaling pathway in the presence of an antagonist (AID 1259383; calls by dose curve; note: top concentration of the series differs between compounds; nearly all actives have a fitted effect of over 15% in size). The essentials: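 Quantitative HTS confirmation: compounds titrated at 15 concentrations onto estrogen-deprived VM7Luc4E2 cells carrying a four-ERE luciferase construct, with ICI-182,780 present at 10.0nM final. Signal is luminescence after 22hr exposure.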

Assay [7] is described as follows: qHTS assay to identify small molecule agonists or antagonists of the thyroid stimulating hormone receptor (TSHR) signaling pathway - wild type cell line counter screen (AID 1259384; calls by dose curve). The essentials:
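Wild-type HEK293 cells were plated 18 h at 37 C/5% CO2, pin-dosed with compound plus Ro20-1724 medium, held 30 min at room temperature, then given cAMP-d2 and anti-cAMP-cryptate; fluorescence was read after 1 h. Fifteen concentrations, triplicate.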

Assay [8] has as its target Thyrotropin receptor (Homo sapiens) (UniProt P16473). Put plainly: qHTS assay to identify small molecule antagonists of the thyroid stimulating hormone receptor (TSHR) signaling pathway (AID 1259385; calls by dose curve; note: nearly all actives have a fitted effect of over 20% in size). The procedure, abridged:
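TSHR-HEK293 cells were plated and held 18 h at 37C/5% CO2, then given compound plus Ro20-1724 and stimulated with TSH at 1.5 ng/mL final. After 30 min at room temperature, cAMP was detected with cAMP-d2/anti-cAMP-cryptate (1 h) by fluorescence.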

A short description of assay [9]: qHTS assay to identify small molecule agonists of the estrogen receptor alpha (ER-alpha) signaling pathway in the presence of an antagonist - cell viability counter screen (AID 1259386).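 Note: series mostly up to about 92 µM; cells exposed to compounds for 22 h at 37 °C before the viability read; nearly all actives have a fitted effect of over 30% in size.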 The essentials:
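The test measures whether compounds kill ER-alpha reporter cells (VM7Luc4E2) under antagonist co-treatment (ICI-182,780, 10.0nM). Fluorescence from CellTiter-Fluor is read after a 22hr exposure.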

Assay [10] concerns the target Progesterone receptor (Homo sapiens) (UniProt P06401). Description: qHTS assay to identify small molecule agonists of the progesterone receptor (PR) signaling pathway (AID 1346784; calls by dose curve; note: nearly all actives have a fitted effect of over 30% in size; note: potency is the fitted concentration of half-maximal effect). The essentials:
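Fluorescence from LiveBLAzer B/G FRET substrate cleavage (2 hr, RT) reported PR activation in PR-UAS-bla HEK 293T cells treated 16 hr at 37C/5% CO2 with compounds; medium contained 2% charcoal-stripped FBS.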

The target is the same in assay [11]. Put plainly: qHTS assay to identify small molecule antagonists of the progesterone receptor (PR) signaling pathway (AID 1346795; active = well fitted inhibition curve with a large enough effect in the signal ratio in the repeat runs, not every such curve was filed as active; the % refers to the signal ratio). The essentials: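 Fluorescence intensity measured 2 hr after adding beta-lactamase FRET substrate to PR-UAS-bla HEK293T cells that had been co-treated 16 hr with compound and 1 nM R5020 (final concentration) in 2% charcoal-stripped FBS.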

A short description of assay [12]: qHTS assay to identify small molecule antagonists of the progesterone receptor (PR) signaling pathway - cell viability counter screen (AID 1346798). Note: series mostly up to about 92 µM; nearly all actives have a fitted effect of over 50% in size. The procedure, abridged: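 CellTiter-Glo luminescence; PR-UAS-bla HEK293T, 3,000 cells/well; compound + R5020, 16 hr, 37C/5% CO2; 30 min RT before read.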
The nature of assay [13]: qHTS assay to identify small molecule agonists of the progesterone receptor (PR) signaling pathway - cell viability counter screen (AID 1346799; calls by dose curve; note: nearly all actives have a fitted effect of over 45% in size). The procedure, abridged: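 In parallel with the beta-lactamase readout, cytotoxicity toward PR-UAS-bla HEK293T cells was measured by CellTiter-Glo luminescence following 16 hr compound incubation in 2% charcoal-stripped FBS medium.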

Assay [14] is described as follows: qHTS assay to identify small molecule antagonists of the TGF-beta/Smad signaling pathway - cell viability counter screen (AID 1346824). Note: nearly all actives have a fitted effect of over 50% in size. The procedure, abridged: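 SBE-bla HEK 293T cells were plated overnight at 37 C, then given compounds in DMSO plus TGF-beta1 (added as 0.25 ng/mL solution) for 5 hr. After the bla read, CellTiter-Glo was added to the same wells and luminescence read after 30 min at room temperature.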

The nature of assay [15]: qHTS assay to identify small molecule agonists of the TGF-beta/Smad signaling pathway - cell viability counter screen (AID 1346829). Note: top concentration of the series differs between compounds; nearly all actives have a fitted effect of over 45% in size. The procedure, abridged:
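Tox21 qHTS format: SBE-bla HEK 293T cells treated with DMSO-dissolved compounds for 5 hr; CellTiter-Glo luminescence after 30 min at room temperature.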

Assay [16] addresses Thyrotropin-releasing hormone receptor (Homo sapiens) (UniProt P34981). Description: qHTS assay to identify small molecule antagonists of the thyrotropin-releasing hormone receptor (TRHR) signaling pathway (AID 1346877; active = well fitted inhibition curve with a large enough effect in the repeat runs, not every such curve was filed as active; note: series mostly up to about 51 µM). The essentials: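 Overnight-plated (18 h, 37 °C) HEK293 cells expressing TRHR were dye-loaded 2 h, treated with compound, then stimulated with TRH at 1 nM final. Fluorescence intensity was captured every second for 3 min.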

The target is the same in assay [17]. Description: qHTS assay to identify small molecule agonists of the thyrotropin-releasing hormone receptor (TRHR) signaling pathway (AID 1346891; calls by dose curve;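 note: HEK293 cells expressing TRHR with calcium dye readout; series mostly up to about 58 µM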). The procedure, abridged:
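Compounds were tested as agonists at 15 concentrations, in triplicate, on TRHR-Hek293 cells; calcium-sensitive dye fluorescence was recorded for 3 min following addition.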

Assay [18] is described as follows: Human pregnane X receptor (PXR) small molecule agonists, qHTS cell viability counter screen (AID 1346977). Note: nearly all actives have a fitted effect of over 50% in size. Note: potency is the fitted concentration of half-maximal effect. The essentials:
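Viability counter screen: CellTiter-Fluor signal in PXR-Luc HepG2 cells, 24hr compound exposure, 37C, 5% CO2.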

Assay [19] can be described thus: qHTS assay to identify small molecule agonists of the androgen receptor (AR) signaling pathway in the presence of an antagonist - cell viability counter screen (AID 1259379).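 Note: MDA-kb2 human breast cancer cells carrying an MMTV luciferase reporter; series mostly up to about 92 µM; nearly all actives have a fitted effect of over 25% in size.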 The essentials: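 MDA-kb2 viability measured by CellTiter-Fluor fluorescence in the same wells as the luciferase signal; nilutamide 3.0uM final; 15-point compound titration; 16 hr at 37C.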

Assay [20] can be described thus: qHTS assay to identify small molecule agonists of the TGF-beta/Smad signaling pathway (AID 1346859; active = well fitted activation curve with a large enough effect in the signal ratio in the repeat runs, not every such curve was filed as active; the % refers to the signal ratio; note: series mostly up to about 77 µM). The procedure, abridged:
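After overnight seeding, SBE-bla HEK 293T cells are dosed with compounds in DMSO and kept 5 hr at 37 C, 5% CO2. LiveBLAzer-type FRET substrate is then applied for 2 hr at room temperature.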

Sequence of Thyrotropin receptor (Homo sapiens) (P16473 whole entry, looked up): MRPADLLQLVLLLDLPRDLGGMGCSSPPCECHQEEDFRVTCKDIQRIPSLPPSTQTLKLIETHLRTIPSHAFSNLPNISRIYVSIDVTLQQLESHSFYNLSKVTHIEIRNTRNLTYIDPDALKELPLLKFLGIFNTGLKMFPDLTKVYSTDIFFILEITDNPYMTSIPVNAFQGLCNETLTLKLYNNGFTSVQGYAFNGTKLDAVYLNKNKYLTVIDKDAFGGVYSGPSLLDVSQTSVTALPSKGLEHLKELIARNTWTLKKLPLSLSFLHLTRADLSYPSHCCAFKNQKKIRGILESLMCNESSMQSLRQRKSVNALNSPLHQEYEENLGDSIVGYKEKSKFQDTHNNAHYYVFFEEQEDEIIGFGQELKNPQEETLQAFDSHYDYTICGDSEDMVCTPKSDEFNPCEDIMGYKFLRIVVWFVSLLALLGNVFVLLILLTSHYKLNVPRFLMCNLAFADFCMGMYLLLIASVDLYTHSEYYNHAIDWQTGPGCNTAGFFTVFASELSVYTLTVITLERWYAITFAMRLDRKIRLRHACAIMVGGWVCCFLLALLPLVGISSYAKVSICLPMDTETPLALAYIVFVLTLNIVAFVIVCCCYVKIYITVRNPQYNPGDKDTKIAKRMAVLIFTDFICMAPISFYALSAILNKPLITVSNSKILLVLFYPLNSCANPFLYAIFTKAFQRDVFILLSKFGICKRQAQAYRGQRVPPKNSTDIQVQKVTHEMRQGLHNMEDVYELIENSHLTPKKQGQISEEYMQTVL
Sequence of Estrogen receptor (Homo sapiens) (P03372 whole entry, looked up): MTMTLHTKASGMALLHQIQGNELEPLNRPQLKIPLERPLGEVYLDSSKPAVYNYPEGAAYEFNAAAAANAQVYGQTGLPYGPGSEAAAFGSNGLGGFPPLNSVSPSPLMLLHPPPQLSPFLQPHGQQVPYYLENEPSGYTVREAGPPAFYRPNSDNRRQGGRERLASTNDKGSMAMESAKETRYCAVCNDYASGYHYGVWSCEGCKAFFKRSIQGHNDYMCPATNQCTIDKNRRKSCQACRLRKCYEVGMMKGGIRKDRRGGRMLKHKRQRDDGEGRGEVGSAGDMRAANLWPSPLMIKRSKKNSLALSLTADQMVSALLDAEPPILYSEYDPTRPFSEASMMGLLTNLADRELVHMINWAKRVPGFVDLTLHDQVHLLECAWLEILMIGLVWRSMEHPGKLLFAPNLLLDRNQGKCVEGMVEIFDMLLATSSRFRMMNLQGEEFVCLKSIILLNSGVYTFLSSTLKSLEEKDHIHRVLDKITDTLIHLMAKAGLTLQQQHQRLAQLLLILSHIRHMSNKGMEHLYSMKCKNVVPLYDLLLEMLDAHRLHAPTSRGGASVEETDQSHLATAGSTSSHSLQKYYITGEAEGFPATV
Sequence of Progesterone receptor (Homo sapiens) (P06401 whole entry, looked up): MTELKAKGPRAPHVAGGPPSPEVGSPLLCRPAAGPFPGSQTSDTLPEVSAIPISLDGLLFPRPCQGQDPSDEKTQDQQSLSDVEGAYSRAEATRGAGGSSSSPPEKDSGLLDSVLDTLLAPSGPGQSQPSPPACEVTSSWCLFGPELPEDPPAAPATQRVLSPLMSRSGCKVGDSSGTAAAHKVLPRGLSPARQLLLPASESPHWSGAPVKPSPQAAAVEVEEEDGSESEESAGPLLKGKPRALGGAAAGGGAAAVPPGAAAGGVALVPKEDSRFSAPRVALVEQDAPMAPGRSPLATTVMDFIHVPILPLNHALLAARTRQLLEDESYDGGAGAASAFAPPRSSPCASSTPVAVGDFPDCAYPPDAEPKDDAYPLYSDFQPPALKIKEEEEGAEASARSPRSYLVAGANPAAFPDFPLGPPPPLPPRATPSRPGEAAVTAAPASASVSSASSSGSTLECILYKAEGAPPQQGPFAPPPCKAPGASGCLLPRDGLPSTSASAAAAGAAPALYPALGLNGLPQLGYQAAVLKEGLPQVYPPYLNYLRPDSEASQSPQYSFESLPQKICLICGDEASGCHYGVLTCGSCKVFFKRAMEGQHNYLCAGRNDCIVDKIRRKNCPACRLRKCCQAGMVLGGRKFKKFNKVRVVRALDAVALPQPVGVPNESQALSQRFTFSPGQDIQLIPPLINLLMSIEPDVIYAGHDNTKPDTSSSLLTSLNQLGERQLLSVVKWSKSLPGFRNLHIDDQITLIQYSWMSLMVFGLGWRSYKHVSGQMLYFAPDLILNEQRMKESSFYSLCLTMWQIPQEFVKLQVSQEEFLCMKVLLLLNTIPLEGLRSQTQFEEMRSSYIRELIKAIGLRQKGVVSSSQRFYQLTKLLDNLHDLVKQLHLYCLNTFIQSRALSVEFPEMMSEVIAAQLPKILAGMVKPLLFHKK
Sequence of Estrogen receptor beta (Homo sapiens) (Q92731 whole entry, looked up): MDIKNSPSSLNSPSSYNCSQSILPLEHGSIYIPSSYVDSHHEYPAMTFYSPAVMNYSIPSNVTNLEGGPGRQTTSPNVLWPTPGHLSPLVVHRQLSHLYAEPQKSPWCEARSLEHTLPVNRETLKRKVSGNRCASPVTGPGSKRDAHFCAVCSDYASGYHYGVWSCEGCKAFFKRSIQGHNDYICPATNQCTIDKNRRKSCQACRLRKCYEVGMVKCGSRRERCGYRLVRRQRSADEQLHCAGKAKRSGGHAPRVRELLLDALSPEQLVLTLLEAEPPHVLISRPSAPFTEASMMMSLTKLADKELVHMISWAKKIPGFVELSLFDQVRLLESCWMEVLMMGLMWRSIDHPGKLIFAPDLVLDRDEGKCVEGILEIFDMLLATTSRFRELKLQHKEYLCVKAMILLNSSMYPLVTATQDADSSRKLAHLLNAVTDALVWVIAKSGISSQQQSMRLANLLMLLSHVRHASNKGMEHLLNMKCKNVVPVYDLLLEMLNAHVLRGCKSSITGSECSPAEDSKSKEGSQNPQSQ
Sequence of Thyrotropin-releasing hormone receptor (Homo sapiens) (P34981 whole entry, looked up): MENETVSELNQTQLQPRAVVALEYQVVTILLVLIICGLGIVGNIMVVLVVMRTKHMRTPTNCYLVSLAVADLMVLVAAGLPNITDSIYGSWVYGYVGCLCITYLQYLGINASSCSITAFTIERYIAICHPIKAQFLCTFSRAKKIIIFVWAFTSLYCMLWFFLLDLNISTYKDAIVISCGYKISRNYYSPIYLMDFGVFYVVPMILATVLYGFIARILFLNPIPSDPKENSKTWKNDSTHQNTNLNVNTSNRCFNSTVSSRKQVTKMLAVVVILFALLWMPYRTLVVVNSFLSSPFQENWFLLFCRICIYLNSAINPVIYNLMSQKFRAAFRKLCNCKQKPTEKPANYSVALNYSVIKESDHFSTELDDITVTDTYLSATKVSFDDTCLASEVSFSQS
Sequence of Androgen receptor (Homo sapiens) (P10275 whole entry, looked up): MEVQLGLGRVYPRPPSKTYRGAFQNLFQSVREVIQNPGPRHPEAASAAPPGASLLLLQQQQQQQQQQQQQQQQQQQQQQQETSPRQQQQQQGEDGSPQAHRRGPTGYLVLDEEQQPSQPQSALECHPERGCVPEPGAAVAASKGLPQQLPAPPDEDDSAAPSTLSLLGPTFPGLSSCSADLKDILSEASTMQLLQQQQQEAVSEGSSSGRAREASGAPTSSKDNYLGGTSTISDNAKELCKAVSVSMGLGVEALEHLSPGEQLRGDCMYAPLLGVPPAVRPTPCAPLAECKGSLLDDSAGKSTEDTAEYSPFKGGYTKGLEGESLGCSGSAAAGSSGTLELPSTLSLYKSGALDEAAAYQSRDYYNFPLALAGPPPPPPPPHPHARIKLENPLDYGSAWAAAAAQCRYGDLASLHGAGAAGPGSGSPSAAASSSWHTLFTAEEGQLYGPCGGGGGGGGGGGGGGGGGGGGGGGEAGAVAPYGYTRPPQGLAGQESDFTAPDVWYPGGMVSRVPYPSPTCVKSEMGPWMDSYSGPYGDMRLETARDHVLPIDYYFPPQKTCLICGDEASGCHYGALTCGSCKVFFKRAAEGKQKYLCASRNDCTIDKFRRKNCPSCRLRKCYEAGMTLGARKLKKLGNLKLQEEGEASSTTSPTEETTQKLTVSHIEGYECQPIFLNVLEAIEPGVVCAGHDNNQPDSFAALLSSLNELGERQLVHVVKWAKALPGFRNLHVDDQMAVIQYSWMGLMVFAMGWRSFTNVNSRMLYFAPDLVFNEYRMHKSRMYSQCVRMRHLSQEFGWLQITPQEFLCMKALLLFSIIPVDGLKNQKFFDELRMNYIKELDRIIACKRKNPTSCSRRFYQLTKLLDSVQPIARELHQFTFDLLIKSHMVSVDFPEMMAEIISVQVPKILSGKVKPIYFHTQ

As to `NC(=O)c1cccc([N+](=O)[O-])c1`, the Potency result in [1], in assay [2], in [3], in [5], in [6] and in assay [8] was “inactive” in each case. Besides, the Potency result in assay [9], in assay [10], in assay [11], in assay [12], in assay [13] and in assay [14] was “inactive” throughout. Also, the Potency result in assay [15], in [16] and in [18] was “inactive” each time. The outcome in assay [4], in [7] and in assay [17] was inactive.
Regarding `CCc1ccc(Br)cc1`, the Potency result in assay [1], in assay [2], in assay [3], in assay [6], in assay [8] and in [9] was “inactive” throughout. For the same compound, the Potency entry in assay [10], in [11], in [12], in assay [13], in assay [14] and in [15] was “inactive” each time. Besides, the Potency entry in [18] is “inactive”. Besides, the call in assay [7] was inactive.
With `CCCCN(CCCC)CC(O)c1cc(Cl)cc2c1-c1ccc(Cl)cc1/C2=C/c1ccc(Cl)cc1` (configuration not stated), the Potency entry in assay [1], in assay [19], in assay [6], in [8], in assay [10] and in assay [11] was “inactive” throughout. Also, the Potency entry in [12], in [13], in assay [14], in assay [15] and in [16] was “inactive” in each case. Besides, the Potency in [3] and in [18] was 29.8 µM (active) each time. The call in assay [7] and in [17] was inactive.
Consider `Clc1sc(Cl)c(Cl)c1Cl`, for which the Potency result in assay [1], in assay [2], in assay [3], in [5], in assay [6] and in [8] was “inactive” throughout. Also, the Potency result in assay [9], in [10], in assay [11], in [12], in assay [13] and in [14] was “inactive” in each case. Moreover, the Potency entry in [15], in assay [20], in [16] and in [18] was “inactive” each time. Besides, the outcome in assay [4], in assay [7] and in [17] was inactive.
As for `C=Cc1cccc(C)c1`, the Potency result in assay [1], in assay [2], in [3], in [5], in [6] and in [8] was “inactive” throughout. Also, the Potency result in assay [9], in [10], in assay [11], in assay [12], in assay [13] and in assay [14] was “inactive” throughout. Further, the Potency entry in [15] and in assay [20] was “inactive” each time. Besides, the call in assay [7] was inactive.
Take `O=[N+]([O-])c1ccc(F)c(Cl)c1`: the Potency entry in [1], in [2], in assay [19], in [5], in assay [8] and in assay [9] was “inactive” throughout. Moreover, the Potency entry in assay [11], in assay [12], in assay [14], in assay [15], in assay [20] and in assay [16] was “inactive” each time. Also, in assay [18], the Potency result is “inactive”. Also, the compound was classed as inactive in [7] and in [17]. The Potency in assay [10] was 1.09 µM (active).
